Results filed as inconclusive are left out. A number with no mark means an inactive call. The source made the active and inactive calls. Calls follow the shape of the full dose curve; tested in HEK293 reporter line. Peptide text beside a SMILES is read from it.
Assay: qHTS for Inhibitors of the Functional Ribonucleoprotein Complex (vRNP) of Lassa (LASV) Arenavirus: LASV Primary Screen - GLuc reporter signal (AID 1347082); also: nearly all actives have a fitted effect of over 60% in size
Settings: LASV minigenome vRNP, Gaussia luciferase reporter; series mostly up to 57.5 µM; activity change, negative = inhibition: at the top concentration
% is scaled to controls: 0 for no effect and ±100 for the full control effect; potency is read from the fitted curve at half-maximal effect.

First: CN1C(CSCC(F)(F)F)Nc2cc(Cl)c(S(N)(=O)=O)cc2S1(=O)=O (stereo not drawn)
Second: CCN[C@H]1CN(CCCOC)S(=O)(=O)c2sc(S(N)(=O)=O)cc21
The “activity change, negative = inhibition” value of the first is lower: -15.1% for the first, 1.73% for the second.

Compared with `CC(=O)Nc1ccc(CC(=O)O)cc1`, `O=C(O)CN1C(=O)c2cccc3cccc(c23)C1=O` is higher in “activity change, negative = inhibition” value: 0.164% for the first, 0.641% for the second.

First: C/C=C/C=N/NC(=O)c1ccncc1
Second: O=C(N/N=C/c1ccccc1O)c1ccncc1
The “activity change, negative = inhibition” value of the first is higher: 0.812% for the first, -24.5% for the second.

First: Cc1ccc(C(=O)C(C)CN2CCCCC2)cc1 (stereo not drawn)
Second: O=C1CC[C@H](C(=O)N2CCCCC2)N1
The “activity change, negative = inhibition” value of the first is higher: 6.66% for the first, -2.6% for the second.

Going from `Cc1cc(C)c(NC(=O)CN(CC(=O)O)CC(=O)O)c(C)c1Br` to `CC(=O)Oc1cccc2c1C(=O)c1c(OC(C)=O)cc(C(=O)O)cc1C2=O`, the “activity change, negative = inhibition” value rises from -0.239% to 7.36%.

Going from `FC1(F)C(F)(F)C(F)(F)C2(F)C(F)(F)C(F)(F)C(F)(F)C(F)(F)C2(F)C1(F)F` (stereo not drawn) to `C[C@]12CCC(=O)C=C1CC[C@H]1[C@@H]3CC[C@](O)(C(=O)CO)[C@@]3(C)C[C@H](O)[C@@]12F`, the “activity change, negative = inhibition” value falls from -0.533% to -7.19%.

Going from `O=C(c1ccco1)N1CCNCC1` to `C=CCN1CCc2nc(N)sc2CC1`, the “activity change, negative = inhibition” value falls from 6.74% to -1.61%.

Compared with `Cc1cc(=O)oc2cc(O[C@@H]3SC[C@@H](O)[C@H](O)[C@H]3O)ccc12`, `N[C@@H](Cc1cc(I)c(Oc2ccc(O)c(I)c2)c(I)c1)C(=O)O` is lower in “activity change, negative = inhibition” value: -1.09% for the first, -14.3% for the second.

Going from `CCCCCCCCCCCCCCCCCCN(C)C` to `Cc1cc(O)cc2c1O[C@](C)(CCC[C@H](C)CCC[C@H](C)CCCC(C)C)CC2`, the “activity change, negative = inhibition” value falls from 0.126% to -0.486%.

First: CC(C(=O)O)c1ccc2c(c1)[nH]c1ccc(Cl)cc12 (stereo not drawn)
Second: CC(CCc1ccccc1)NCC(O)c1ccc(O)c(C(N)=O)c1 (stereo not drawn)
The “activity change, negative = inhibition” value of the first is higher: 12% for the first, 5.97% for the second.

Compared with `CCN(CC)CCNC(=O)COc1ccc(OC)cc1`, `CCN1CCC[C@H]1CNC(=O)c1c(OC)ccc(Br)c1OC` is higher in “activity change, negative = inhibition” value: -1.77% for the first, 4.88% for the second.

First: CC(C)=CCC1C(=O)N(c2ccccc2)N(c2ccccc2)C1=O
Second: O=C(O)CCCC[P+](c1ccccc1)(c1ccccc1)c1ccccc1
The “activity change, negative = inhibition” value of the first is lower: -21.9% for the first, 3.26% for the second.

Going from `CS(=O)(=O)c1ccc([C@@H](O)[C@@H](CF)NC(=O)C(Cl)Cl)cc1` to `Cc1cc(C)nc(NS(=O)(=O)c2ccc(N)cc2)n1`, the “activity change, negative = inhibition” value rises from -5.69% to 12.4%.

Compared with `CC(C)(C)c1cc(C=O)cc(C(C)(C)C)c1O`, `COc1ccc(CCN(C)CCCN2CCc3cc(OC)c(OC)cc3CC2=O)cc1OC` is lower in “activity change, negative = inhibition” value: 1.1% for the first, -11.7% for the second.

First: CN1CCN(N)CC1
Second: CCNC(=O)[C@@H]1CCCN1C(=O)[C@H](CCCN=C(N)N)NC(=O)[C@H](CC(C)C)NC(=O)CNC(=O)[C@H](Cc1ccc(O)cc1)NC(=O)[C@H](CO)NC(=O)[C@H](Cc1c[nH]c2ccccc12)NC(=O)[C@H](Cc1cnc[nH]1)NC(=O)[C@@H]1CCC(=O)N1 (HELM PEPTIDE1{[Glp].H.W.S.Y.G.L.R.P.[CCN[*:1]]}$$$$V2.0)
The “activity change, negative = inhibition” value of the first is higher: 1.44% for the first, -3.9% for the second.

Compared with `CC(=O)N[C@@H](CC(C)C)C(=O)O`, `COc1ccc(Cc2cnc(N)nc2N)cc1OC` is lower in “activity change, negative = inhibition” value: 6.44% for the first, 4.52% for the second.

With `OC[C@H]1O[C@@H](Oc2ccc(O)cc2)[C@H](O)[C@@H](O)[C@@H]1O` the Potency was “inactive”.
In the case of `CCN1CCCC1CNC(=O)c1cc(S(=O)(=O)CC)c(N)cc1OC` (stereo not drawn), the Potency is reported as “inactive”.
For `Nc1nc(N)nc(-c2cc(Cl)ccc2Cl)n1`, the Potency was “inactive”.
For `COc1cccc2c1C(=O)c1c(O)c3c(c(O)c1C2=O)C[C@@](O)(C(C)=O)C[C@H]3O[C@H]1C[C@H](N)[C@H](O)[C@H](C)O1`, the Potency was 1220 nM (active).
In the case of `O=C(O)CCCCCCCC(=O)O`, the Potency is reported as “inactive”.
In the case of `CC(=O)OCC1=C(C(=O)O)N2C(=O)[C@@H](NC(=O)Cc3cccs3)[C@H]2SC1`, the Potency is reported as “inactive”.

For `O=P(O)(O)C(O)(Cn1ccnc1)P(=O)(O)O`, the “activity change, negative = inhibition” value was 7.61% [at 24.7 µM].

Assay: qHTS for Inhibitors of the Functional Ribonucleoprotein Complex (vRNP) of Lassa (LASV) Arenavirus: Viability assay - alamar blue signal for LASV Primary Screen (AID 1347083); also: nearly all actives have a fitted effect of over 80% in size
Settings: cell viability, alamar blue fluorescence (LASV minigenome counter-screen); series mostly up to 57.5 µM; activity change, negative = reduced viability: at the top concentration

First: CN1C(CSCC(F)(F)F)Nc2cc(Cl)c(S(N)(=O)=O)cc2S1(=O)=O (stereo not drawn)
Second: CCN[C@H]1CN(CCCOC)S(=O)(=O)c2sc(S(N)(=O)=O)cc21
The “activity change, negative = reduced viability” value of the first is higher: 0.317% for the first, -1.45% for the second.

Compared with `CC(=O)Nc1ccc(CC(=O)O)cc1`, `O=C(O)CN1C(=O)c2cccc3cccc(c23)C1=O` is higher in “activity change, negative = reduced viability” value: -2.51% for the first, 0.661% for the second.

Going from `C/C=C/C=N/NC(=O)c1ccncc1` to `O=C(N/N=C/c1ccccc1O)c1ccncc1`, the “activity change, negative = reduced viability” value falls from -7.4% to -32.8%.

Going from `Cc1ccc(C(=O)C(C)CN2CCCCC2)cc1` (stereo not drawn) to `O=C1CC[C@H](C(=O)N2CCCCC2)N1`, the “activity change, negative = reduced viability” value falls from 7.39% to 3.36%.

Compared with `Cc1cc(C)c(NC(=O)CN(CC(=O)O)CC(=O)O)c(C)c1Br`, `CC(=O)Oc1cccc2c1C(=O)c1c(OC(C)=O)cc(C(=O)O)cc1C2=O` is lower in “activity change, negative = reduced viability” value: 11.9% for the first, -1.11% for the second.

Compared with `FC1(F)C(F)(F)C(F)(F)C2(F)C(F)(F)C(F)(F)C(F)(F)C(F)(F)C2(F)C1(F)F` (stereo not drawn), `C[C@]12CCC(=O)C=C1CC[C@H]1[C@@H]3CC[C@](O)(C(=O)CO)[C@@]3(C)C[C@H](O)[C@@]12F` is lower in “activity change, negative = reduced viability” value: 6.45% for the first, 1.98% for the second.

First: O=C(c1ccco1)N1CCNCC1
Second: C=CCN1CCc2nc(N)sc2CC1
The “activity change, negative = reduced viability” value of the first is lower: -3.65% for the first, -1.14% for the second.

Going from `Cc1cc(=O)oc2cc(O[C@@H]3SC[C@@H](O)[C@H](O)[C@H]3O)ccc12` to `N[C@@H](Cc1cc(I)c(Oc2ccc(O)c(I)c2)c(I)c1)C(=O)O`, the “activity change, negative = reduced viability” value falls from 2.88% to 0.85%.

First: CCCCCCCCCCCCCCCCCCN(C)C
Second: Cc1cc(O)cc2c1O[C@](C)(CCC[C@H](C)CCC[C@H](C)CCCC(C)C)CC2
The “activity change, negative = reduced viability” value of the first is higher: 11.5% for the first, 1.41% for the second.

Compared with `CC(C(=O)O)c1ccc2c(c1)[nH]c1ccc(Cl)cc12` (stereo not drawn), `CC(CCc1ccccc1)NCC(O)c1ccc(O)c(C(N)=O)c1` (stereo not drawn) is lower in “activity change, negative = reduced viability” value: 21.1% for the first, 1.57% for the second.

Going from `CCN(CC)CCNC(=O)COc1ccc(OC)cc1` to `CCN1CCC[C@H]1CNC(=O)c1c(OC)ccc(Br)c1OC`, the “activity change, negative = reduced viability” value rises from 9.35% to 27.1%.

Compared with `CC(C)=CCC1C(=O)N(c2ccccc2)N(c2ccccc2)C1=O`, `O=C(O)CCCC[P+](c1ccccc1)(c1ccccc1)c1ccccc1` is higher in “activity change, negative = reduced viability” value: -38.7% for the first, 16.3% for the second.

Going from `CS(=O)(=O)c1ccc([C@@H](O)[C@@H](CF)NC(=O)C(Cl)Cl)cc1` to `Cc1cc(C)nc(NS(=O)(=O)c2ccc(N)cc2)n1`, the “activity change, negative = reduced viability” value rises from -2.99% to 9.94%.

First: CC(C)(C)c1cc(C=O)cc(C(C)(C)C)c1O
Second: COc1ccc(CCN(C)CCCN2CCc3cc(OC)c(OC)cc3CC2=O)cc1OC
The “activity change, negative = reduced viability” value of the first is lower: 2.84% for the first, 13.8% for the second.

First: CN1CCN(N)CC1
Second: CCNC(=O)[C@@H]1CCCN1C(=O)[C@H](CCCN=C(N)N)NC(=O)[C@H](CC(C)C)NC(=O)CNC(=O)[C@H](Cc1ccc(O)cc1)NC(=O)[C@H](CO)NC(=O)[C@H](Cc1c[nH]c2ccccc12)NC(=O)[C@H](Cc1cnc[nH]1)NC(=O)[C@@H]1CCC(=O)N1 (HELM PEPTIDE1{[Glp].H.W.S.Y.G.L.R.P.[CCN[*:1]]}$$$$V2.0)
The “activity change, negative = reduced viability” value of the first is lower: 9.12% for the first, 11.5% for the second.

Going from `CC(=O)N[C@@H](CC(C)C)C(=O)O` to `COc1ccc(Cc2cnc(N)nc2N)cc1OC`, the “activity change, negative = reduced viability” value rises from -1.9% to 1.41%.

With `OC[C@H]1O[C@@H](Oc2ccc(O)cc2)[C@H](O)[C@@H](O)[C@@H]1O` the Potency was “inactive”.
In the case of `CCN1CCCC1CNC(=O)c1cc(S(=O)(=O)CC)c(N)cc1OC` (stereo not drawn), the Potency is reported as “inactive”.
With `Nc1nc(N)nc(-c2cc(Cl)ccc2Cl)n1` the Potency was “inactive”.
With `COc1cccc2c1C(=O)c1c(O)c3c(c(O)c1C2=O)C[C@@](O)(C(C)=O)C[C@H]3O[C@H]1C[C@H](N)[C@H](O)[C@H](C)O1` the Potency was 153 nM (active).
For `O=C(O)CCCCCCCC(=O)O`, the Potency was “inactive”.
With `CC(=O)OCC1=C(C(=O)O)N2C(=O)[C@@H](NC(=O)Cc3cccs3)[C@H]2SC1` the Potency was “inactive”.

With `O=P(O)(O)C(O)(Cn1ccnc1)P(=O)(O)O` the “activity change, negative = reduced viability” value was 5.51% [at 24.7 µM].
